Assay outcomes as filed in PubChem.
HSF1 activator: increases HSF-1 driven luciferase reporter signal. NIH3T3-HGL HSF-1 luciferase reporter, MG132, 8 h; 100% = twice DMSO control signal. activation, % at 9 µM. 300,000 tested, 1.7% active. AID 504408;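 active means mean replicate activation of at least 50% with a set share of replicates each reaching 50%; inconclusive means only one of those two conditions met; inactive means mean below 50% and too few replicates reaching it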;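 further: 0% = median of the neutral control wells and 100% = twice that signal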
Wnt bcat act: Wnt/beta-catenin pathway activation | Wnt/beta-catenin reporter cell assay, activator, plate reader | activation, % at 9.35 µM | 300,000 tested, 1.2% active; in the data active means activation above about 30%, passing the limit was not always enough; inconclusive means no clear call, values can overlap the other calls;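 further: 0% = neutral control wells and 100% = positive control wells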
MITF TRPM1 HTS: MITF TRPM1 promoter activation in melanoma cells; SK-MEL-5 TRPM1-promoter luciferase, 24 h; % of positive control, neutral wells = 0; activation, % at 12.5 µM; 300,000 tested, 0.75% active; AID 588334;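 active means mean activation of at least 80% with every replicate also reaching 80%; inconclusive means mean reaches 80% but some replicate falls short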;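 further: 0% = neutral control wells and 100% = parthenolide positive control wells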
HSF1 inh: HSF1 inhibition; NIH3T3-HGL HSE-luciferase, MG132-induced, luminescence 8 h; active compounds read low; activity change, negative = inhibition, % at 7.5 µM (by protocol); 300,000 tested, 0.77% active;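 active means more than half of replicate wells show activity change below -50%, luminescence cut by over half; inconclusive means some wells, but at most half, below -50%; inactive means no replicate well below -50%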;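 further: luciferase reports HSF-1 transcriptional activity via heat shock element; 0% = median of DMSO wells and -100% = zero luminescence signal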
esBAF inh: inhibitors of esBAF chromatin remodeling in mouse ES cells; Bmi1-luciferase knock-in reporter, 24 h; 100% = twice the neutral-well signal; reporter increase, % at 12.5 µM; 350,000 tested, 2% active; AID 602393; in the data active means activation above about 40%; inconclusive means no clear call, values can overlap the other calls;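 further: 0% = median of the plate's neutral control wells and 100% = double that signal; a rise in the Bmi1 reporter signal indicates esBAF inhibition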
Active calls of the source: *; ? = inconclusive; / = no result given. The list is not random: actives were taken first. Their share in the collection is about 3.8%.

SMILES	HSF1 activator	Wnt bcat act	MITF TRPM1 HTS	HSF1 inh	esBAF inh
CCOc1cc(/C=N/NC(=O)Cn2nc([N+](=O)[O-])cc2C)cc(Br)c1OCc1ccccc1C	70.7*	-3.9	-6.4	27.7	-5.0
c1ccc2c(c1)CCN(c1ncnc3nc[nH]c13)C2	-0.7	-1.2	/	1.0	-3.3
COc1ccc(C(=O)COC(=O)c2ccco2)cc1	18.9	/	64.7	11.4	49.3*
O=C(NC1CCCCCC1)c1cc2ccccc2oc1=O	-34.2	21.6	/	-15.5	11.6
CC(=O)Nc1ccc(C(=O)COC(=O)c2ccco2)c(F)c1	/	-3.1	18.4	/	44.1*
CCOC(=O)c1nn(-c2ccccc2)cc1O	8.7	15.4	49.3	5.0	37.0
Cc1cc(NC(=O)COc2ccc3ccccc3c2Br)no1	/	40.2*	67.9	/	?
O=C(C[C@H]1C[C@@H]2c3cc(NC(=O)Nc4ccccc4F)ccc3O[C@@H]2[C@@H](CO)O1)NCC(F)(F)F	/	/	/	/	5.4
Cc1ccc(C)c(N=Nc2ccc(O)c3ncccc23)c1	-26.6	-9.0	-61.7	-12.9	/
Cc1ccc(S(=O)(=O)NCCC(=O)N2CCN(S(=O)(=O)c3ccccc3)CC2)cc1C	-65.1	-2.9	-7.7	-55.5*	-4.8
CCCOc1ccc(/C=C/c2[nH]c(=O)[nH]c(=O)c2[N+](=O)[O-])cc1OCC	5.4	0.3	-4.2	3.0	-10.3
Cc1noc(C)c1NC(=O)Nc1ccc2c(c1)CC(=O)N([C@@H](C)CO)C[C@H](C)[C@H](CN(C)S(=O)(=O)c1cn(C)cn1)O2	/	/	/	/	-0.8
CS(=O)(=O)N1CCN(c2ccc(NC(=O)c3ccc(Br)o3)cc2)CC1	7.2	56.7*	?	18.4	29.5
Cc1ccc(NC(=O)CC(=O)c2ccccc2)cc1C	35.3	-1.2	144.2*	14.5	75.4*
CCOC(=O)N1CCN(C(=O)c2ccc3nc(N4CCCCC4)sc3c2)CC1	-3.5	/	-1.6	-0.3	/
O=C(Cc1ccccn1)N[C@@H]1CC[C@@H](CC(=O)N2CCCCC2)O[C@@H]1CO	/	/	/	/	4.6
CCOC(=O)c1ccc(NC(=O)Cn2nnc3ccccc32)cc1	/	0.3	/	/	94.6*
CC(O)CNc1ncnc2cc(-c3ccc(F)cc3)sc12 (stereo not given)	32.7	12.2	?	18.2	54.1*
COc1cccc(-c2ccc3n(c2=O)C[C@@H]2[C@@H](CO)[C@H](C(=O)N(C)C)N(CC4CC4)[C@H]32)c1	/	/	/	/	0.1
CCOC(=O)c1c(C)[nH]c(/C(C)=N/NC(=O)c2cccnc2)c1C	/	-4.6	/	/	15.8
N/C(=N\OC(=O)C1CCCCC1)c1ccc(Br)cc1	57.3*	24.9	/	17.4	65.8*
O=C(COc1ccc2ccccc2c1Br)N1CCCCC1	7.0	/	40.0	15.8	76.0*
CN(C)Cc1c(O)ccc2ccccc12	-2.8	2.2	-5.3	-0.4	/
COc1ccc(CN(C)C[C@@H]2Oc3ccc(NC(=O)Nc4ccc(F)cc4)cc3CC(=O)N([C@H](C)CO)C[C@@H]2C)cc1	/	/	/	/	3.6
CC(=O)c1c(C)[nH]c(C(=O)COC(=O)Cc2ccccc2F)c1C	/	26.4	/	/	56.0*
SMILES	HSF1 activator	Wnt bcat act	MITF TRPM1 HTS	HSF1 inh	esBAF inh
COc1ccccc1CNC(=O)C[C@@H]1C[C@@H]2c3cc(NC(=O)c4ccc5c(c4)OCO5)ccc3O[C@@H]2[C@@H](CO)O1	/	/	/	/	6.8
COc1ccc(NC(=O)N(C)C[C@@H]2OCCCC[C@@H](C)Oc3ccc(NS(=O)(=O)c4ccccc4)cc3C(=O)N([C@H](C)CO)C[C@@H]2C)cc1	/	/	/	/	-2.1
Cc1ccc(NC(=O)CC2SC(=O)N(c3ccccc3)C2=O)cc1 (stereo not given)	35.7	32.5*	-10.8	17.0	/
C[C@@H]1CN([C@H](C)CO)C(=O)Cc2cc(NC(=O)Cn3cnnn3)ccc2O[C@@H]1CN(C)Cc1ccc(C(=O)O)cc1	/	/	/	/	4.4
CCCNC(=O)N(C)C[C@@H]1Oc2cc(-c3ccccc3F)ccc2S(=O)(=O)N([C@@H](C)CO)C[C@H]1C	/	/	/	/	-7.7
C=CCn1c(=O)c(C(=O)Nc2ccc(C)cc2)c(O)c2ccccc21	1.9	6.2	/	2.4	67.3*
COc1cccc(NC(=O)N[C@H]2CC[C@@H](CC(=O)Nc3ccccc3)O[C@H]2CO)c1	/	/	/	/	0.9
CCCN1[C@@H]2Cn3c(ccc(-c4ccccc4)c3=O)[C@H]1[C@@H](C(=O)NCCCN1CCOCC1)[C@@H]2CO	/	/	/	/	1.2
O=c1[nH]c2ccc(NCc3ccc(OCc4ccccc4Cl)cc3)cc2[nH]1	35.3	8.0	82.6*	17.1	26.7
O=C(Nc1ccc(Br)cn1)c1ccc2ccccc2c1	?	16.7	/	17.9	55.7*
O=C(c1ccccc1-c1nc(-c2ccccc2)no1)N1CCCC1	24.1	10.9	1.8	15.5	56.9*
